Experiment [1] is described as follows: antimalarial activity against Dd2 strain (AID 2302;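 active = growth inhibition above 50% at the single 2 µM test dose, taken to imply half-maximal potency below 2 µM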;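 note: 0% = DMSO untreated growth and 100% = chloroquine plus artemisinin killed control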). As to conditions: P. falciparum Dd2 in RBCs, LDH growth readout, 72 h; at 2 µM; hits give high values.
The nature of experiment [2]: HepG2 cytotoxicity, primary screen, cytotoxicity control for P. falciparum antimalarial project, cell-based, ATP luminescence (AID 2303;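 active = inhibition above 50%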;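 note: 0% = DMSO wells and 100% = digitonin-killed cells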). Particulars: HepG2 viability, 24-48 h, at 10 µM, hits give high values.
Experiment [3] concerns the target L-lactate dehydrogenase (Plasmodium falciparum (isolate CDC / Honduras)) (UniProt Q27743). As to the kind of experiment: PfLDH activity inhibition – cell lysate, 3D7 strain, counter-screen for P. falciparum growth inhibition project (AID 2304).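 Note: 0% = vehicle and 100% = reference inhibitor.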 Particulars: P. falciparum 3D7 crude extract, LDH APAD/NBT absorbance; at 2 µM; hits give high values. In general terms: Counterscreens check selectivity or assay interference.

A short description of experiment [4]: inhibition of 3D7 malaria parasite growth – strain 3D7 (AID 2306).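 Note: 0% = DMSO wells and 100% = chloroquine plus artemisinin control wells.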 As to conditions: P. falciparum 3D7 erythrocytic growth, LDH absorbance, 72 h; at 2 µM; hits give high values.
Experiment [5] deals with Calcium-dependent protein kinase 1 (Plasmodium falciparum (isolate 3D7)) (UniProt P62344). Briefly: PfCDPK1 kinase inhibitors, biochemical, TCAMS library (AID 1159585; cut-off not given, nearly all actives have IC50 up to about 0.98 µM;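 note: inhibitors leave more ATP so luminescence rises with inhibition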). As to conditions: recombinant PfCDPK1, Kinase-Glo ATP depletion luminescence. A general note: In Kinase-Glo more light means more ATP remaining.
Sequence of Calcium-dependent protein kinase 1 (Plasmodium falciparum (isolate 3D7)) (P62344 whole entry, looked up): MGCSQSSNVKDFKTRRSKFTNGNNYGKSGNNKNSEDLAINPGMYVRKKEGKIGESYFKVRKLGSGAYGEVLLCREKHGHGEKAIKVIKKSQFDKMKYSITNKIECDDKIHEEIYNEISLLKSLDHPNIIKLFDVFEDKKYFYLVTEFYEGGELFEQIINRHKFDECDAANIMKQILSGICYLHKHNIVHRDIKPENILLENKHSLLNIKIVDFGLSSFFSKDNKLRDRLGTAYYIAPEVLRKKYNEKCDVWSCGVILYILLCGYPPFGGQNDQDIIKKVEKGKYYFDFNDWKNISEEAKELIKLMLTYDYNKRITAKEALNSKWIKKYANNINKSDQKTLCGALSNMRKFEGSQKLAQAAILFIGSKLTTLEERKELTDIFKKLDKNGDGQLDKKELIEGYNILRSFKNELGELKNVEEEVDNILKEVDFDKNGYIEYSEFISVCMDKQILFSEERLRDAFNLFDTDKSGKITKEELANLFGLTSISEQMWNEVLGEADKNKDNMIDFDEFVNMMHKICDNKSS
Experiment [6] deals with Plasmodium falciparum protein kinase 6 (PK6, PF3D7_1337100) (UniProt Q8IDW1). Briefly: PfPK6 kinase inhibitors, biochemical, TCAMS library (AID 1159586). As to conditions: recombinant PfPK6, Kinase-Glo ATP depletion luminescence.
Sequence of Plasmodium falciparum protein kinase 6 (PK6, PF3D7_1337100) (Q8IDW1 1-305): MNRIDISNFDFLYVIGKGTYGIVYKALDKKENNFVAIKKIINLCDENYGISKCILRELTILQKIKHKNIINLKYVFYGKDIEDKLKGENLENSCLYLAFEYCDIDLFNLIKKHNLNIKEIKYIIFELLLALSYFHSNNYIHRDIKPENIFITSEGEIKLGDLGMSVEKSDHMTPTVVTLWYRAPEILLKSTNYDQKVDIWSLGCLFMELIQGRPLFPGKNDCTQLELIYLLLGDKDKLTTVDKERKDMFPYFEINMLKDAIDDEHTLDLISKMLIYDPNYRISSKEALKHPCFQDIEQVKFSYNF
Experiment [7] deals with Protein kinase 7 (PK7), Plasmodium falciparum 3D7 (PF3D7_0213400) (UniProt Q7YTF7). As to the kind of experiment: inhibition of Plasmodium PK7 catalytic activity – biochemical, TCAMS antimalarial set, Kinase-Glo luminescence (AID 1159587). Particulars: recombinant PfPK7, Kinase-Glo ATP depletion luminescence.
Sequence of Protein kinase 7 (PK7), Plasmodium falciparum 3D7 (PF3D7_0213400) (Q7YTF7 1-343): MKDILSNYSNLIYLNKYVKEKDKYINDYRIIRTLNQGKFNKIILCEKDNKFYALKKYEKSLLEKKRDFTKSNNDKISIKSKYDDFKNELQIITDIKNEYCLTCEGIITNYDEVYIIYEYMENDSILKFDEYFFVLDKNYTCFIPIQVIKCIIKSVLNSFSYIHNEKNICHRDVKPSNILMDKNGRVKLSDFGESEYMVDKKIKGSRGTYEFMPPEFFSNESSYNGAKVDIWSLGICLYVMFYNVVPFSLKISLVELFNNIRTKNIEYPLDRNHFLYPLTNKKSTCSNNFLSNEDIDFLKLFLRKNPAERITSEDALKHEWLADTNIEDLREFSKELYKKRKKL
Experiment [8] addresses Calcium-dependent protein kinase 4 (Plasmodium falciparum (isolate 3D7)) (UniProt Q8IBS5). As to the kind of experiment: PfCDPK4 kinase inhibitors, biochemical, TCAMS library (AID 1159588; cut-off not given, nearly all actives have IC50 up to about 0.91 µM). As to conditions: recombinant PfCDPK4, Kinase-Glo ATP depletion luminescence.

The structures appear in SMILES notation. Values without a mark were called inactive. For part of these data: Results with a measured potency or affinity are listed apart. Active and inactive are the calls of the source. Unless noted, the rule behind the calls is not given here.

The term inhibition denotes the change of the read-out against control, counted positive when it falls.

Sequence of Calcium-dependent protein kinase 4 (Plasmodium falciparum (isolate 3D7)) (Q8IBS5 whole entry, looked up): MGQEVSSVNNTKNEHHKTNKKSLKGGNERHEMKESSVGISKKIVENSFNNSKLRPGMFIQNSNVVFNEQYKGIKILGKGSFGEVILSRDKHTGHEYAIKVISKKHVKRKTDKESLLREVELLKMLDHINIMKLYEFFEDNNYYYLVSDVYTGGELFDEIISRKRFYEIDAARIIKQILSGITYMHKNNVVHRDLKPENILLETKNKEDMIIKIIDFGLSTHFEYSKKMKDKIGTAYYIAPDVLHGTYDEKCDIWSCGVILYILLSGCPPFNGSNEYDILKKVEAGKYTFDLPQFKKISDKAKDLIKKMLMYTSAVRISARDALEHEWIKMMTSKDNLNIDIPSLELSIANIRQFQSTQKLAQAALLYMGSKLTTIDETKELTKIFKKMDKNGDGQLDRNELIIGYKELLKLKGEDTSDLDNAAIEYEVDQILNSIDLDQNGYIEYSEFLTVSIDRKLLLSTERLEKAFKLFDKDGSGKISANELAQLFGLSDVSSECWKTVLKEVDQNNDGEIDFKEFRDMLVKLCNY
Sequence of L-lactate dehydrogenase (Plasmodium falciparum (isolate CDC / Honduras)) (Q27743 whole entry, looked up): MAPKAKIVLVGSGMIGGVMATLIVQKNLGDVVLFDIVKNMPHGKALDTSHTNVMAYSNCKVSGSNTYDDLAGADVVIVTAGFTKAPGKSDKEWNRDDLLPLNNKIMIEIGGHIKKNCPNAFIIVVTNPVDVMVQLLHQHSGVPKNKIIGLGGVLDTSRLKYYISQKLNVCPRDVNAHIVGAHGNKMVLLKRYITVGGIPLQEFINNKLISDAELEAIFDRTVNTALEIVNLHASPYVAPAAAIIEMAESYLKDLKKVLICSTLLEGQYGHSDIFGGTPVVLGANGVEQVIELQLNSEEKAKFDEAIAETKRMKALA

Consider `COc1cccc2sc(Nc3nc(-c4ccccn4)cs3)nc12`, for which the growth inhibition in experiment [1] was 76% (active); in experiment [4], 94% (active). Moreover, the inhibition is 41% in experiment [2] and 4% in experiment [3]. The outcome in experiment [5], in experiment [6], in experiment [7] and in experiment [8] was inactive.

On to `CCN(CC)CCN(Cc1ccc(-c2ccc(C(F)(F)F)cc2)cc1)C(=O)c1c[nH]c2ccc(Br)cc12`, for which the growth inhibition in experiment [1] was 74% (active); in experiment [4], 90% (active). The inhibition is 80% (active) in experiment [2] and -4% in experiment [3]. The result in experiment [5], in experiment [6], in experiment [7] and in experiment [8] was inactive.

With `CCOC(=O)c1ccc(-c2c(C(F)(F)F)noc2-c2cc(CC)c(OC)cc2O)o1`, the growth inhibition was 95% (active) in experiment [1] and 100% (active) in experiment [4]. Also, the inhibition is -7% in experiment [2] and 1% in experiment [3]. Moreover, the result in experiment [5], in experiment [6], in experiment [7] and in experiment [8] was inactive.

For `COc1ccccc1CCNc1nc(C)cc(N[C@@H](CC(C)C)C(=O)NCc2cccs2)n1`, the growth inhibition was 31% in experiment [1] and 96% (active) in experiment [4]. Besides, the inhibition in experiment [2] was 20%; in experiment [3], 0%. Also, the outcome in experiment [5], in experiment [6], in experiment [7] and in experiment [8] was inactive.

As for `CCCCCCNC(=O)C1Cc2c([nH]c3ccc(C)cc23)C2(CCN(CCc3ccccc3)CC2)N1` (centres undefined), the growth inhibition in experiment [1] is 24%; in experiment [4], 85% (active). Further, the inhibition is 31% in experiment [2] and 4% in experiment [3]. In addition, the result in experiment [5], in experiment [6], in experiment [7] and in experiment [8] was inactive.

Take `CC(C)=CCN1CCC(C(=O)Nc2ccc(-c3nc4ccccc4[nH]3)cc2)CC1`: the growth inhibition in experiment [1] is -1%; in experiment [4], 95% (active). For the same compound, the inhibition in experiment [2] is -2%; in experiment [3], -3%. The outcome in experiment [5], in experiment [6], in experiment [7] and in experiment [8] was inactive.

For `O=C(c1ccc(-c2cccc(-c3nc4ccc(C(F)(F)F)cc4[nH]3)c2)cc1)N1CCCCC1CN1CCC(O)C1` (centres undefined), the growth inhibition in experiment [1] is 98% (active); in experiment [4], 100% (active). Also, the results for the inhibition in experiment [2] and in experiment [3] were 29% and -11%, respectively. Moreover, the outcome in experiment [5], in experiment [6], in experiment [7] and in experiment [8] was inactive.

Regarding `CCCCSc1nc2c(c(=O)n1Cc1ccco1)C1(CCCCC1)Cc1ccccc1-2`, the growth inhibition in experiment [1] was 78% (active); in experiment [4], 96% (active). For the same compound, the inhibition was 13% in experiment [2] and 2% in experiment [3]. Besides, the outcome in experiment [5], in experiment [6], in experiment [7] and in experiment [8] was inactive.

For `COc1cccc(OC)c1CN1CCC(N(C)CCCCCCCCCN2CCC(OC(=O)Nc3ccccc3-c3ccccc3)CC2)CC1`, the growth inhibition in experiment [1] and in experiment [4] was 98% (active) each time. The inhibition in experiment [2] is 100% (active); in experiment [3], -1%. Moreover, the outcome in experiment [5], in experiment [6], in experiment [7] and in experiment [8] was inactive.

For the compound `CC(C)c1ccc(CN2CCCCC(NC(=O)c3cc(-c4cccc(F)c4)cs3)C2)cc1` (centres undefined), the growth inhibition is 13% in experiment [1] and 94% (active) in experiment [4]. The inhibition in experiment [2] is 6%; in experiment [3] it was 1%. Also, the result in experiment [5], in experiment [6], in experiment [7] and in experiment [8] was inactive.

Regarding `Clc1ccc(Nc2nc3ccc(Cl)cc3nc2Nc2ccc(Cl)cc2)cc1`, the growth inhibition in experiment [1] and in experiment [4] was 99% (active) each time. In addition, the inhibition in experiment [2] was 79% (active); in experiment [3], 3%. In addition, the outcome in experiment [5], in experiment [6], in experiment [7] and in experiment [8] was inactive.

As for `CCOC(=O)c1cnc2c(OC)cc(OC)c(Cl)c2c1Nc1cccc(C)c1`, the values for the growth inhibition in experiment [1] and in experiment [4] were 20% and 95% (active), respectively. For the same compound, the results for the inhibition in experiment [2] and in experiment [3] were 0% and -2%, respectively. The result in experiment [5], in experiment [6], in experiment [7] and in experiment [8] was inactive.

Turning to `CCOc1ccc2c(NN=Cc3cc(OC)c(OC)c(OC)c3)cc(C)nc2c1`, the figures for the growth inhibition in experiment [1] and in experiment [4] were 99% (active) and 101% (active), respectively. Moreover, the inhibition in experiment [2] was 18%; in experiment [3] it was -4%. The outcome in experiment [5], in experiment [6], in experiment [7] and in experiment [8] was inactive.

Consider `CN(C)CCOc1cc(NC(=O)Nc2ccc(-c3ccccc3)cc2)ccc1I`, for which the growth inhibition was 45% in experiment [1] and 101% (active) in experiment [4]. For the same compound, the inhibition in experiment [2] was 9%; in experiment [3], -3%. For the same compound, the result in experiment [5], in experiment [6], in experiment [7] and in experiment [8] was inactive.

As for `CC(C)(C)Nc1nc(Nc2cccc([N+](=O)[O-])c2)nc(-n2ccnc2)n1`, the results for the growth inhibition in experiment [1] and in experiment [4] were 41% and 98% (active), respectively. For the same compound, the results for the inhibition in experiment [2] and in experiment [3] were 10% and -9%, respectively. Also, the outcome in experiment [5], in experiment [6], in experiment [7] and in experiment [8] was inactive.

With `CC1(C)N=C(N)N=C(N)N1c1ccc([N+](=O)[O-])cc1`, the growth inhibition in experiment [1] is 1%; in experiment [4], 93% (active). Further, the results for the inhibition in experiment [2] and in experiment [3] were 3% and -3%, respectively. Moreover, the outcome in experiment [5], in experiment [6], in experiment [7] and in experiment [8] was inactive.

As for `COc1ccc2ncc(F)c(CCN3C[C@H](CNCc4ccc5c(n4)NC(=O)CS5)[C@H](O)C3)c2c1`, the growth inhibition in experiment [1] was 34%; in experiment [4], 92% (active). For the same compound, the inhibition in experiment [2] and in experiment [3] was -3% each time. Also, the outcome in experiment [5], in experiment [6], in experiment [7] and in experiment [8] was inactive.

Turning to `CC(C)Nc1nc(NCCc2cnc[nH]2)nc(NCc2ccc(Cl)c(Cl)c2)n1`, the results for the growth inhibition in experiment [1] and in experiment [4] were -1% and 88% (active), respectively. Further, the inhibition was -3% in experiment [2] and 7% in experiment [3]. Besides, the result in experiment [5], in experiment [6], in experiment [7] and in experiment [8] was inactive.

The values are drawn from PubChem BioAssay.
